Compound activity (PubChem BioAssay)
KLK7 zymogen act: proKLK7 zymogen activators, primary screen, biochemical, fluorescence intensity; Kallikrein-7 (Homo sapiens), P49862; purified proKLK7, EDANS-DABCYL substrate fluorescence; 100% is mature enzyme control, 0% vehicle; activation, % at 7 µM; 370,000 compounds, 0.9% hits; AID 652039, 2013;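 active = activation above the mean of all tested compounds plus 3 SD, computed per campaign excluding outliers beyond control limits, cut at about 13% in these data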
ADAM10 inh: human ADAM10 inhibitors, primary screen, biochemical, QFRET, HTS; inhibition, % at 7 µM; Disintegrin and metalloproteinase domain-containing protein 10 (Homo sapiens), O14672; AID 720582, 2013; recombinant ADAM10, EDANS/DABCYL FRET peptide cleavage, 3 h; 370,000 compounds, 0.62% hits;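 active = inhibition above a per-campaign cutoff equal to the mean of compounds falling between control-based bounds plus 3 SD, cut at about 20% in these data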;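 also: 0% = DMSO wells while the 100% control is not disclosed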
V-ATPase pHluor: regulators of yeast V-ATPase proton pumping, primary screen, pHLuorin cytosolic pH fluorescence. response, % at 10 µM. 350,000 compounds, 0.37% hits. AID 504577, 2011. S. cerevisiae; in the data active = response mostly above about 7.3%, no sharp cut-off; inactive = mostly below about 5.4%; also: actives read high
ADAM17 inh: ADAM17 inhibitors, primary screen, biochemical, QFRET; Disintegrin and metalloproteinase domain-containing protein 17 (Homo sapiens), P78536; recombinant ADAM17, EDANS/DABCYL FRET peptide cleavage; inhibition, % at 6.95 µM; 370,000 compounds, 0.83% hits; AID 720648, 2013;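 active = inhibition above the mean of compounds lying between control limits plus 3 SD, set per campaign, cut at about 8.5% in these data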;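 also: 0% = DMSO-only wells as the low control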
Target sequence (P78536 215-824 limits assumed): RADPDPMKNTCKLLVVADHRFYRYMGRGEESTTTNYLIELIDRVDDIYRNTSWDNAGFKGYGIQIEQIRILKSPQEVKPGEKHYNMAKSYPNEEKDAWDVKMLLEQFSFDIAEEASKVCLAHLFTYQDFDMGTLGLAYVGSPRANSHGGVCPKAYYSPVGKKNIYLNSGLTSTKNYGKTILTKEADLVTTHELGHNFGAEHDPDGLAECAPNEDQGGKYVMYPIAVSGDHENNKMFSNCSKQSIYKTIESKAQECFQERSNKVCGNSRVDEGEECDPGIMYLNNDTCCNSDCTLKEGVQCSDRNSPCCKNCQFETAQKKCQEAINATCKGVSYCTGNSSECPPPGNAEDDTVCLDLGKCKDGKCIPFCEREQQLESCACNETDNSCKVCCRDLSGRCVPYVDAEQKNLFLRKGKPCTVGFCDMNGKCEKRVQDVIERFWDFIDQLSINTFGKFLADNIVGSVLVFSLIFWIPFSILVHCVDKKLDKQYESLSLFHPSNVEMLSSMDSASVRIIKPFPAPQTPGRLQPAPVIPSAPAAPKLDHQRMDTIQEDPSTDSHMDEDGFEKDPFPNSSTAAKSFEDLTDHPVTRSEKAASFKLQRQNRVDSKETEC
KLK7 act conf: proKLK7 zymogen activators, confirmation, biochemical, fluorescence intensity, triplicate. activation, % at 7 µM. purified proKLK7, EDANS-DABCYL substrate fluorescence; scaled: vehicle 0, mature enzyme 100. 3,200 compounds, 68% hits. shares compounds with KLK7 zymogen act;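 active = activation, as change over the incubation, above the mean of all tested compounds plus 3 SD, cut at about 13% in these data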
EDANS interfere: EDANS-DABCYL substrate optical interference, artefact control for kallikrein-7 zymogen activator project, biochemical, fluorescence intensity, high throughput; 3,200 compounds, 80% hits; shares compounds with KLK7 zymogen act; no enzyme, 4 h; solvent 0%, active enzyme control 100%; activation, % at 7 µM;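 active = activation above the all-compound mean plus 3 SD, ignoring values outside control-based bounds, cut at about 4.8% in these data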;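 also: value is the 4 h activation minus the activation read at time zero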
* hit, by the source's call; i = inactive; / = not tested or not shown. Compounds with a hit are over-represented: about 2.3% of the library has one in this group of screens.

SMILES | KLK7 zymogen act | ADAM10 inh | V-ATPase pHluor | ADAM17 inh | KLK7 act conf | EDANS interfere
N#Cc1nc(-c2ccccc2)oc1NCCN1CCCCC1 | 40* | i | -4 | -169 | 8 | 10*
O=S1(=O)c2ccc(Br)cc2OC[C@H](Cc2ccccc2)N1Cc1cn(Cc2ccc(C(F)(F)F)cc2)nn1 | 0 | -1 | / | -3 | / | /
COc1nc(OC)nc(N2CCC(C(=O)NCc3cccc(OC)c3OC)CC2)n1 | 0 | 0 | / | 0 | / | /
Cc1cc(NC(=O)COC(=O)c2ccc(OC(F)(F)F)cc2)no1 | -1 | -14 | -2 | -4 | / | /
COc1ccc(CC(=O)N(Cc2ccccc2)c2ccccc2C(=O)Nc2cc(OC)ccc2OC)cc1 | 1 | 3 | / | 1 | / | /
O=C(CSc1nc2ccccc2s1)Nc1ccc(Cl)c(C(=O)O)c1 | 1 | 7 | -2 | -2 | / | /
CCN(CC)C(=O)c1cc2c(=O)n3ccccc3nc2s1 | 64* | i | -2 | i | 64* | 82*
COCCCNC(=O)C[C@H]1C[C@H](C(=O)N(C(C)C)C(C)C)[C@@]2(C)c3[nH]c4cc(-c5ccco5)ccc4c3CCN2C1=O | 137* | i | 5 | -142 | 152* | 146*
COC(=O)[C@]1(CNC(=O)NCCc2ccc(OC)c(OC)c2)CC(=O)N(C)[C@@H]1c1ccccc1 | 0 | 6 | / | 5 | / | /
COc1ccc(NC(=O)C2Cc3c(-c4ccccc4Oc4ccccc4)ccnc3O2)cc1OC (stereo unspecified) | -1 | 17 | / | 3 | / | /
Cc1cccc(-n2c3nc(=O)[nH]c(=O)c-3cc3c(C)nn(-c4ccccc4)c32)c1C | 14* | i | 4 | i | 46* | 58*
COc1ccc(C(C(=O)N(C)C2CCCC2)N(Cc2ccc(F)cc2)C(=O)c2ncn[nH]2)cc1OC (stereo unspecified) | 0 | -13 | / | -4 | / | /
O=C(Cc1ccccc1Cl)Nc1ccc(S(=O)(=O)Nc2nccs2)cc1 | 0 | 3 | 2 | -4 | / | /
Cc1nnc(NC(=O)c2cc(-c3ccco3)nc3ccccc23)s1 | 24* | -248 | 0 | -74 | 4 | 9.9*
COc1ccccc1CNc1ccc2c(c1)OC[C@H](CC(C)C)NS2(=O)=O | 1 | -11 | / | -2 | / | /
COC(=O)c1ccc(C(=O)Nc2ccc3nc(-c4cccnc4)[nH]c3c2)cc1 | 20* | -6 | -1 | -2 | -14 | -13
CCN(CC)Cc1c(O)ccc2c(=O)c(-c3ccccc3Cl)coc12 | 40* | i | -2 | -489 | 67* | 62*
OCCC(N1CCOCC1)C(O)(c1ccccc1)c1ccccc1 (stereo unspecified) | 0 | -3 | / | -4 | / | /
CC(C)(C)N(NC(=O)Nc1cccc(F)c1)C(=O)c1ccccc1Cl | 0 | 5 | / | -2 | / | /
Nc1nc2ncccc2cc1C(=O)NCCc1cccs1 | 24* | i | / | -477 | 22* | 28*
Cc1c(C)c2c(OCC(=O)Nc3ccc(CCO)cc3)cc3c(c2oc1=O)CCC(C)(C)O3 | -59 | i | -1 | i | / | /
COC(=O)C(Cc1c[nH]c2ccccc12)NC(=O)c1cccs1 (stereo unspecified) | 0 | -2 | 3 | -2 | / | /
COc1cc(/C=C/C(=O)OCC(=O)Nc2ccc3c(c2)OCCO3)ccc1OCC#N | 38* | -253 | -3 | -22 | 128* | 110*
Cn1c(=O)c(Nc2ccc(Cl)cc2)c2c3c(cccc31)C(=O)c1ccccc1-2 | -1 | 2 | / | -1 | / | /
C=CCNc1cccc2c1S(=O)(=O)N[C@H](CC(C)C)CO2 | 0 | -6 | / | -2 | / | /
SMILES | KLK7 zymogen act | ADAM10 inh | V-ATPase pHluor | ADAM17 inh | KLK7 act conf | EDANS interfere
C[n+]1ccc(/C=C/c2c[nH]c3ccc(F)cc23)cc1 | 15* | -13 | 4 | 1 | 10 | 14*
Nc1nc2ncccn2c1-c1ccc(C(F)(F)F)cc1 | 26* | -377 | / | -91 | 60* | 63*
CCN1C(=O)/C(=C/C=C2/SCCN2C)SC1=S | 0 | -8 | -4 | -3 | / | /
FC(F)Oc1ccc(NC(=S)NCc2ccccc2)cc1Cl | 0 | 10 | -3 | 6 | / | /
CC[C@H](C)/C=C(C)/C=C/C1=CC2=CC(=O)[C@]3(C)OC(=O)[C@@H](C(C)=O)[C@@H]3C2=CO1 | 19* | -284 | -3 | -91 | 11 | 8.1*
COc1ccccc1NS(=O)(=O)c1cc(NC(=O)c2ccccc2C)ccc1N1CCOCC1 | 0 | 18 | 1 | 1 | / | /
CCCC(C)NC(=O)CN(Cc1ccco1)S(=O)(=O)c1ccccc1 (stereo unspecified) | 0 | -3 | 1 | 1 | / | /
C[C@@H]1CN([C@@H](C)CO)C(=O)CCCn2cc(nn2)CO[C@H]1CN(C)C(=O)Nc1ccc(C(F)(F)F)cc1 | 0 | -11 | / | -4 | / | /
COCCCNc1oc(/C=C/c2ccccc2)nc1C#N | 44* | i | -4 | i | 57* | 61*
CC(=O)OCCC(CC(C)C)NC(=O)[C@H](CC(C)C)NC(=O)OCc1ccccc1 (stereo partly specified) | / | 0 | / | -3 | / | /
O=c1c(-c2ccc(Cl)cc2)coc2c(CN3CCCCC3)c(O)ccc12 | 14* | i | 1 | -178 | 22* | 27*
C#CCOc1ccc(C2C3=C(CC(C)(C)CC3=O)N(CC(=O)O)C3=C2C(=O)CC(C)(C)C3)cc1 | 30* | i | 6 | i | 68* | 80*
O=c1cc(-c2ccc(F)cc2)oc2ccccc12 | 0 | -6 | 0 | -3 | / | /
CCOC(=O)c1c(-c2ccccc2)oc2ccc(OCC(=O)NNC(=O)CCC(=O)O)cc12 | 2 | i | -1 | -283 | / | /
CCCCc1c(-c2ccccc2OC)ncn1Cc1ccccc1C | 1 | 10 | / | 3 | / | /
O=C1c2ccccc2NC(c2cccc(O)c2)N1NS(=O)(=O)c1ccccc1 (stereo unspecified) | 20* | -312 | -2 | -103 | 7 | 6.5*
Cn1c(=O)c2nc(NCc3ccccc3)cnc2n(C)c1=O | 15* | -470 | 1 | -136 | 30* | 40*
NC(=O)c1ccc(-c2ncc(-c3ccccc3)o2)cc1 | 69* | i | 2 | i | 59* | 62*
